# Measured values from PubChem BioAssay AID602292 (National Center for Advancing Translational Sciences (NCATS), 2012).
# The whole screen tested about 1,300 compounds, of which about 380 (29%) were called active. Inconclusive results (about 37%) are left out. The list shows a part of the results. A number with no mark means an inactive call. The call rests on the fitted dose curve; in most records, active means well fitted inhibition curve with a large enough effect; inconclusive means small, poorly fitted or top-dose-only effect; inactive means flat fitted curve, though single readings scatter.
# Molecular target: Thyrotropin receptor (Homo sapiens) (UniProt P16473)
# Sequence (P16473 whole entry, looked up): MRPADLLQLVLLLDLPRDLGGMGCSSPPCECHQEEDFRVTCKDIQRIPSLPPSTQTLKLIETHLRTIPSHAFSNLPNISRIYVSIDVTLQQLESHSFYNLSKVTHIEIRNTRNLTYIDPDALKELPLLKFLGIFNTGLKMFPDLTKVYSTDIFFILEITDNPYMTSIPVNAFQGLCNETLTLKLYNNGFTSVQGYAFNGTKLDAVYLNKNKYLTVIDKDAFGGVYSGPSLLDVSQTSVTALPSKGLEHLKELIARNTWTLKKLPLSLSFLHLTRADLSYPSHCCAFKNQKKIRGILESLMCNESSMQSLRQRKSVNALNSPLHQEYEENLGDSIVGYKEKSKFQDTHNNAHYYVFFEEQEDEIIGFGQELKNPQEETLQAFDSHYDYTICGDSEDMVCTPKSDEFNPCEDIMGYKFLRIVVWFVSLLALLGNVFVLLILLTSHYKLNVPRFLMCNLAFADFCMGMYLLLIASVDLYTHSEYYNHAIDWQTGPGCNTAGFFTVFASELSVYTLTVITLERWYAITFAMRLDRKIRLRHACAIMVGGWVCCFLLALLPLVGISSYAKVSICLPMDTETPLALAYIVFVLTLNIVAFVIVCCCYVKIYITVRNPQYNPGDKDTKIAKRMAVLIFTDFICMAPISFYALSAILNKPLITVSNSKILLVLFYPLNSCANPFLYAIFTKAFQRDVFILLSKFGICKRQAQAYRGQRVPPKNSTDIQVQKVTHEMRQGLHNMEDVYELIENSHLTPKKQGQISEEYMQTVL
# Assay: qHTS for antagonists of the Thyroid Stimulation Hormone Receptor: Hit Validation in Primary Screen; further: nearly all actives have a fitted effect of over 80% in size;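 on activity change, negative = inhibition: cAMP by competitive HTRF where cellular cAMP lowers the 665 nm FRET signal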
# Settings: TSHR-expressing cells, cAMP antagonist mode; series mostly up to 58 µM; activity change, negative = inhibition: at the top concentration
# Method in brief: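 TSHR-expressing cells were pretreated with compound, then stimulated with TSH at EC80 (4nM final) for 2 hours at 37 deg C. Cellular cAMP measured by competitive HTRF (anti-cAMP cryptate, cAMP-d2) after 30 min at room temperature.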
# On the % scale 0 is the no-effect control and ±100 the full control effect; potency means the concentration at half of the fitted maximal effect.
Structure (SMILES),"activity change, negative = inhibition [%]",Potency
CC1CCN(Cc2c(C(=O)N/N=C/c3cc(Cl)ccc3O)nnn2-c2nonc2N)CC1,-5.21,–
C=CCn1c(SCC(=O)c2cccs2)nc2sc(CC)cc2c1=O,–,21.3 µM (active)
C=C(C)C(=O)OCC(O)COc1ccc(C(C)(C)c2ccc(OCC(O)COC(=O)C(=C)C)cc2)cc1 (stereo not drawn),–,21.3 µM (active)
COc1ccc(-c2ccc(SCc3ccccn3)nn2)cc1OC,0.461,–
CC(C)OCCCn1c(=O)c2ccccc2n2c(CCC(=O)NC3CCN(Cc4ccccc4)CC3)nnc12,-5.01,–
O=S(=O)(Nc1cccc(-n2cnnn2)c1)c1ccccc1C(F)(F)F,-5.7,–
Cc1cc(C)c2oc(C(=O)Nc3ccc(S(=O)(=O)Nc4nccc(C)n4)cc3)cc(=O)c2c1,-4.03,–
CC(Sc1nn(-c2ccc(F)cc2)c(=S)s1)C(=O)c1c(N)n(C)c(=O)n(C)c1=O (stereo not drawn),–,37.9 µM (active)
COc1cc2ccccc2cc1C(=O)N1CCCC1,-4.72,–
C#C[C@]1(OC(C)=O)CCC2C3CCC4=CC(=O)CC[C@@H]4C3CC[C@@]21C (stereo partly drawn),–,13.5 µM (active)
N/C(=N\OC(=O)Nc1ccccc1)c1cccc(C(F)(F)F)c1,-6.25,–
COc1ccc(N2C(=O)NC(NS(=O)(=O)c3ccc(Cl)cc3)(C(F)(F)F)C2=O)cc1 (stereo not drawn),-8.7,–
COc1cc(C(=S)N2CCCC2)ccc1OCc1ccc(C)cc1,-6.97,–
O=c1nc(/C=C/c2ccccc2C(F)(F)F)cc(C(F)(F)F)[nH]1,-8.07,–
CC1=C(C(=O)OC(C)(C)C)C(c2ccc3ccccc3c2)NC(=O)N1C (stereo not drawn),-4.32,–
CC(C)COc1cccc(-c2cc(C(=O)Nc3ccon3)c3ccccc3n2)c1,-9.56,–
CC1CC1C(=O)N1CCN(S(=O)(=O)c2cc(C(F)(F)F)cc(C(F)(F)F)c2)CC1 (stereo not drawn),–,30.1 µM (active)
Cc1nc2ccccc2n1CCOc1ccccc1,-5.04,–
COc1ccc(CN2CCCN(C)CC2)c(OC)c1C,-4.21,–
CCc1cc(CNC(=O)CC2C(=O)NCCN2Cc2ccc(-c3ccccc3)cc2)on1 (stereo not drawn),-10.3,–
CCN(CC)c1ccc2nc3ccccc3[n+](CC)c2c1,–,13.5 µM (active)
O=C(Nc1ccc(C(F)(F)F)cc1)c1csc(-c2ccncc2)n1,–,60.1 µM (active)
Cc1cccc(OCc2nnc(SCC(=O)N3c4ccccc4CCc4ccccc43)o2)c1,-4.87,–
O=C(Nc1nc(-c2cccs2)c(-c2cccs2)s1)C1CCCC1,–,19 µM (active)
CCCCn1c(NC(=O)c2ccccc2Cl)c(C#N)c2nc3ccccc3nc21,–,15.1 µM (active)

Structure (SMILES),"activity change, negative = inhibition [%]",Potency
O=C(COC(=O)c1ccccc1C(=O)c1ccc(Cl)c([N+](=O)[O-])c1)NC1CCCCCC1,–,23.9 µM (active)
Cc1cc(C#N)c(SCC(N)=O)nc1-c1ccc(F)cc1,-6.37,–
Brc1ccc(-c2nnc(-c3cccc(Br)c3)o2)cc1,-6.14,–
Cc1nc2ccc(C(=O)Nc3ccc4nc[nH]c4c3)cc2[nH]1,-9.02,–
Nc1ccccc1N=Cc1ccc(-c2cccc(Cl)c2)o1,–,37.9 µM (active)
CN(C)c1ccc(NC(=O)C2C3C=CC(C3)C2C(=O)O)cc1 (stereo not drawn),-8.9,–
O=C(Nc1cccc(S(=O)(=O)Nc2ccc(Cl)cc2)c1)c1ccc2c(c1)OCCO2,–,16.9 µM (active)
O=C(O)c1ccc(S(=O)(=O)/N=C2\C=C(Nc3ccccc3F)C(=O)c3ccccc32)cc1,–,37.9 µM (active)
CCN(c1ccccc1)S(=O)(=O)c1ccc(NCC2COc3ccccc3O2)nc1 (stereo not drawn),-10.9,–
Cc1ccc(Sc2ncccc2NC(=O)c2ccccc2Cl)cc1,-0.893,–
O=C(Nc1ccc(S(=O)(=O)N2CCCCC2)cc1)c1ccc(CN2CCOCC2)cc1,–,23.9 µM (active)
COc1ccc(Br)cc1/C=N/NC(=O)CN1CCCCC1,0.691,–
O=C1S/C(=C\c2ccc(O)c([N+](=O)[O-])c2)C(=O)N1c1ccccc1Cl,–,9.53 µM (active)
Cc1ccc(NC(=O)Cn2nnc(C(=O)NCCc3ccccc3)c2N)c(C)c1,-7.03,–
O=C(NCCc1ccccc1)c1cccnc1N1CCCCCC1,-6.11,–
O=C(NC1CCCCC1)c1cc(-c2ccccc2O)on1,-8.18,–
CCN(CC)c1ccc(C(=O)OCC(=O)N2CCCC2)cc1,-7.98,–
CC1CCC(C(C)C)C(OC(=O)Cn2c(-c3ccccc3)[n+](C)c3ccccc32)C1 (stereo not drawn),–,30.1 µM (active)
Cc1ccc(Nc2cc(C)nc3ccc(C)cc23)cc1,-5.56,–
CCCn1nc([N+](=O)[O-])c(C(C#N)c2nc3ccccc3o2)c(Cl)c1=O (stereo not drawn),–,6.01 µM (active)
CC(=O)c1ccc(N(C(=O)CNC(=O)c2ccco2)C(C(=O)NC2CCCC2)c2ccncc2)cc1 (stereo not drawn),-7.52,–
CSCC[C@H](NC(=O)c1ccc(Cl)c(S(=O)(=O)N2CCCC2)c1)c1nc2ccccc2[nH]1,-4,–
COC(=O)c1nc2n(n1)C(c1cccc(Cl)c1)C1=C(CCCC1=O)N2 (stereo not drawn),-1.3,–
CCN(c1ccc(OC)cc1)S(=O)(=O)c1cc(-c2cc(C)no2)ccc1C(C)C,-9.45,–
CCn1nnc2cc(C(=O)NCC(c3ccccc3OC)N(C)C)ccc21 (stereo not drawn),-6.48,–

Structure (SMILES),"activity change, negative = inhibition [%]",Potency
O=S(=O)(C/C(=C/CO)S(=O)(=O)c1ccccc1)c1ccccc1,-9.77,–
Cc1nn(S(=O)(=O)c2ccc(F)cc2)c(C)c1S(=O)(=O)N1CCOCC1,-8.56,–
CC(=O)c1ccc(S(=O)(=O)N2CCN(CCOc3ccc(Br)cc3)CC2)cc1,–,30.1 µM (active)
Cc1ccc(C)c(N2CCN(S(=O)(=O)c3ccc4c(c3)CC(C)N4C(=O)C3CC3)CC2)c1 (stereo not drawn),-11.4,–
O=C(COc1ccc(Cl)cc1)Nc1nc(-c2cccs2)cs1,–,23.9 µM (active)
O=C1/C(=C\c2cc([N+](=O)[O-])ccc2O)SC(=S)N1Cc1ccc(Cl)cc1,–,2.69 µM (active)
N#Cc1c(SCc2c(Cl)cccc2Cl)nc(N)[nH]c1=S,–,19 µM (active)
Cc1ccccc1N1CCN(C2CCCN(C(=O)c3cnsn3)C2)CC1 (stereo not drawn),-2.71,–
COc1ccc(NS(=O)(=O)c2cc(NC(=O)/C=C/c3cc(OC)ccc3OC)ccc2N2CCCCC2)cc1,-12.9,–
CCOC(=O)c1c(NC(=O)/C=C/C(=O)O)sc(C)c1-c1ccc(Cl)cc1,–,21.3 µM (active)
COc1ccc(CNC(=O)CCS(=O)(=O)c2cc3c(cc2Cl)NC(=O)CO3)cc1,-4.93,–
CNC(=S)n1cnc(N)n1,-2.97,–
Cc1cccc(OCCCCc2c(C)n[nH]c2C)c1C,–,30.1 µM (active)
O=C(Nc1nnc(C2CC2)s1)c1ccc(Cl)c(S(=O)(=O)N2CCc3ccccc3C2)c1,–,3.79 µM (active)
NS(=O)(=O)c1ccc(CNC(=O)CCS(=O)(=O)Cc2ccccc2)cc1,-1.15,–
CCC(C)NC(=O)CN1C(=O)CSc2ccc(S(=O)(=O)N3CCCC3)cc21 (stereo not drawn),-7.63,–
O=C1NC(=O)/C(=C/c2ccccc2Oc2ccc(Cl)cc2)S1,-8.27,–
O=[N+]([O-])c1ccc(NC(=S)NCCc2ccc(F)cc2)cc1,–,9.53 µM (active)
COc1ccc(NS(=O)(=O)c2cn(C)cn2)cc1Cl,-6.08,–
O=C(O)c1ccc(NC2=C/C(=N/S(=O)(=O)c3ccccc3)c3ccccc3C2=O)cc1,–,21.3 µM (active)
CC1CCCN(S(=O)(=O)c2csc(C(N)=O)c2)C1 (stereo not drawn),-8.21,–
O=C(N[C@H]1C/C=C\C(c2cccc(F)c2)N(Cc2ccccc2)C(=O)C1)OCC1c2ccccc2-c2ccccc21 (stereo partly drawn),-5.96,–
O=C1NC(=S)S/C1=C\c1ccc(SCc2ccccc2)o1,–,6.01 µM (active)
Cc1cc(C(=O)COC(=O)c2ccc(O)cc2O)c(C)n1-c1ccccc1,–,23.9 µM (active)
Cc1ccccc1C(=O)N1CCN(c2ccc(NC(=S)NC(=O)c3ccco3)cc2)CC1,–,21.3 µM (active)

Structure (SMILES),"activity change, negative = inhibition [%]",Potency
COc1ccc(/C=C/C(=O)Nc2nc(C)cc(C)n2)cc1OC,-1.33,–
Cc1ccc(NC(=S)c2nc3ccccc3s2)cc1,-10.7,–
Cc1ccc(S(=O)(=O)NC(=O)Nc2ccc(N(C)C)cc2)cc1,–,30.1 µM (active)
COc1cccc(OC)c1C(=O)Nc1sc2c(c1C#N)CCC2,-8.84,–
O=C(c1ccc2c(c1)N(Cc1ccccc1)C(=O)c1ccccc1S2)N1CCCC1,-8.9,–
CCOCCCNC(=O)C(NC(=O)c1ccc(=O)[nH]c1)c1ccc(Cl)cc1 (stereo not drawn),-2.3,–
Cc1ccc(N2C(=O)C3C4C=CC(CC4)C3C2=O)cc1Cl (stereo not drawn),-4.24,–
O=C(/C=C/c1cccc(Cl)c1)c1ccc([N+](=O)[O-])o1,–,26.9 µM (active)
O=C(c1ccco1)N1N=C(C2CCCCC2)CC1(O)C(F)(F)F (stereo not drawn),-1.58,–
COC(=O)c1ccc(/C(O)=C(\C#N)c2nc3ccccc3s2)cc1,–,15.1 µM (active)
Cc1c(Nc2cc(Cl)c3nonc3c2[N+](=O)[O-])c(=O)n(-c2ccccc2)n1C,–,26.9 µM (active)
COc1ccc(/C=C2\CC/C(=C\c3ccc(OC)c(OC)c3)C2=O)cc1OC,–,19 µM (active)
O=C(Nc1ccccc1Cl)/C(Cl)=C(\Cl)S(=O)c1ccccc1 (stereo not drawn),–,26.9 µM (active)
COC(=O)c1sc(NC(=O)C(C)C)c(C(=O)OC)c1C,-4.29,–
O=C(Nc1cc(S(=O)(=O)N2CCCCC2)ccc1Cl)c1ccccc1NS(=O)(=O)c1ccc(F)cc1,–,7.57 µM (active)
Cc1ccccc1NC(=O)C1(C)Cc2ccccc2C(=O)O1 (stereo not drawn),-2.25,–
Cc1cccc(C)c1OCCCn1ccnc1,-4.81,–
Nc1ncc(Br)cc1S(=O)(=O)Nc1cc(C(F)(F)F)cc(C(F)(F)F)c1,–,12 µM (active)
Cc1cc(C)c(C2=NOC3C4CCC(C4)C23)c(C)c1 (stereo not drawn),-7.2,–
CCCC(=O)OCCNc1cc(Sc2nc3ccccc3[nH]2)c2nonc2c1[N+](=O)[O-],–,23.9 µM (active)
Cc1cccc(C)c1NC(=O)N1CCC(C(=O)c2ccc(F)cc2)CC1,-1.04,–
CCOc1ccccc1/C=C/c1onc(C)c1S(=O)(=O)N1CCC(C(=O)N2CCCCCC2)CC1,-7.46,–
Cc1ccc(S(=O)(=O)/N=C2\C=C(Nc3cccc(C(=O)O)c3)C(=O)c3ccccc32)c(C)c1,–,30.1 µM (active)
